A selection: hits, their analogues and other compounds. The true share with any hit is near 6.8%.
NS3h inh CB: hepatitis C NS3 helicase inhibition, primary screen; actives 1.6% (n = 16,000); AID 687043; NS3h Cy5-dT15 DNA binding, fluorescence polarization; inhibition, % at 100 µM;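 active means inhibition above the average over every tested compound plus 3 SD, cut at about 40% in these data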
Cy5 interf NS3h: Cy5 fluorescence interference, HCV helicase counter-screen; Cy5-dT15 DNA with NS3h; actives lie on both sides; signal over control mean, under 1 quenches; fluorescence interference ratio at 100 µM; actives 6% (n = 16,000);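 active means compound fluorescence over control fluorescence at most 0.8, a quencher, or at least a set upper limit, an enhancer; inactive means ratio between 0.8 and the set upper limit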
Numbers without * were called inactive.

SMILES | NS3h inh CB | Cy5 interf NS3h
CCOc1ccc(-c2cc(C)n3nc(C(N)=O)cc3n2)cc1 | 6 | 0.63*
COc1cccc(N2C(=O)C(=O)C(=C(O)c3ccccc3)C2c2ccccc2Cl)c1 (stereo unspecified) | 21 | 0.73*
CC1=CC(C)(C)N(C(=O)CSc2nc3ccccc3s2)c2ccccc21 | -11 | 0.95
Cc1ccc2nc(-c3ccc([N+](=O)[O-])cc3)cn2c1 | 5 | 0.98
O=C(c1ccccc1Br)N1N=C(c2ccccc2)CC1(O)C(F)(F)F (stereo unspecified) | 5 | 0.79*
CCN(CC)C(=O)COc1ccc2oc(C)c(C(=O)OC(C)C)c2c1 | 16 | 0.79*
COc1ccc(CNC(=O)c2cnn3c2NC(c2ccco2)CC3C(F)(F)F)cc1 (stereo unspecified) | 14 | 0.75*
COc1cc(Sc2ccccc2[N+](=O)[O-])ccc1N | 8 | 0.97
COC(=O)C1=C(C(=O)OC)SC(=C2C(=S)C(C)(C)N(C(=O)c3cccc([N+](=O)[O-])c3)c3ccc(OC)cc32)S1 | 16 | 0.53*
O=C(O)CCCc1nc2ccccc2s1 | -5 | 1
CCOc1ccc(C(=O)Nc2ccc(-c3cc4ccccc4oc3=O)cc2)cc1 | -4 | 0.94
CS(=O)(=O)N(CC(=O)N(Cc1ccccc1)Cc1ccccc1)c1ccc(Cl)cc1 | 25 | 0.68*
CCOc1ccc(S(=O)(=O)N(CC(=O)Nc2ccc(C)cc2)c2ccc(C)cc2)cc1 | -5 | 0.97
O=C1C2C3C=CC(C4CC34)C2C(=O)N1c1ccc(Cl)cc1 (stereo unspecified) | -4 | 0.92
COCCNC(=O)c1cnn2c1NC(c1ccc(OC)c(OC)c1)CC2C(F)(F)F (stereo unspecified) | -10 | 0.94
COc1ccc(NC(=O)CSc2nc3ccccc3[nH]2)c(OC)c1 | 10 | 0.71*
O=C1OC2C=CC(Br)=CC2=CC1C(=O)N1CCSC1c1ccccc1Cl (stereo unspecified) | 21 | 0.73*
CCN(CC)c1ccc(/C=C2/SC(=S)N(CNc3cccc(C)c3)C2=O)cc1 | 9 | 0.65*
CCOc1ccc2c(c1)-c1c(ssc1=S)C(C)(C)N2C(=O)c1ccc(OC)c(OC)c1 | -14 | 0.94
COC(=O)C1=C(C)N=c2s/c(=C/c3cc(Br)ccc3OC(C)=O)c(=O)n2C1c1ccc(OC(C)=O)cc1 (stereo unspecified) | 11 | 0.94
CCN(CC)c1ccc(C(=O)Nc2nccs2)cc1 | 13 | 0.98
CCNC(=O)CC1S/C(=N/N=C(/C)c2ccccc2)NC1=O (stereo unspecified) | 6 | 1.2
Cc1ccsc1/C=C1\SC(=S)N(C(C)C)C1=O | 5 | 0.99
CCOc1ccccc1NC(=O)c1c(NC(=O)Cc2ccc(OC)cc2)sc2c1CCCC2 | -1 | 1
C=CCc1ccccc1OCCOc1cccc(/C=C2/SC(=S)N(C)C2=O)c1 | 16 | 1.2*
SMILES | NS3h inh CB | Cy5 interf NS3h
C=CCOC(=O)C1=C(C)NC(C)=C(C(=O)OCC=C)C1c1ccco1 | 29 | 0.73*
CC(C)NC(=O)c1cnn2c1NC(c1ccc(Br)cc1)CC2C(F)(F)F (stereo unspecified) | 10 | 1.1
CC(O)c1cccc(NC(=O)c2cc3n(n2)C(C(F)(F)F)CC(c2ccc(Cl)cc2)N3)c1 (stereo unspecified) | -3 | 1
O=c1[nH]c(/C=C\c2ccccc2Cl)c([N+](=O)[O-])c(=O)[nH]1 | -9 | 0.9
O=C(Nc1ccc2nn(-c3ccccc3)nc2c1)C(Cl)(Cl)Cl | 2 | 0.69*
CCOc1ccc(NC(=O)c2cccc(Oc3ccccc3)c2)c([N+](=O)[O-])c1 | 7 | 1.1
COc1ccc(CC(=O)Nc2ccccc2C(=O)NCC(C)C)cc1 | 0 | 1.1
O=C(Nc1cccc(C(F)(F)F)c1)c1cnn2c(C(F)(F)F)cc(-c3cccs3)nc12 | 8 | 0.66*
CCOC(=O)c1ccc(N2NC(=O)/C(=C/c3cccc(OC)c3O)C2=O)cc1 | -2 | 0.85
CCOc1cccc(C(=O)Nc2c(C)ccc3nsnc23)c1 | 7 | 1
O=C(NCc1ccco1)c1cc2nc(-c3ccccc3)cc(C(F)(F)F)n2n1 | 1 | 1.1
COc1ccccc1OCCNc1cc(Cl)ccc1[N+](=O)[O-] | 3 | 1
Cc1ccc(N(CC(=O)NCc2ccncc2)S(=O)(=O)c2ccccc2)cc1C | -2 | 0.93
Cc1ccc(C(=O)O/N=C(/N)c2ccc(Br)cc2)cc1[N+](=O)[O-] | 18 | 0.78*
CC(=O)OC1CCC2(C)C(=CCC3C2CCC2(C)C(C(=O)O)CCC32)C1 (stereo unspecified) | 7 | 1.1
Cc1cccc(/C=C2/SC(=S)N(C)C2=O)c1 | 5 | 0.68*
CC(=O)Nc1ccc(C(=O)Nc2ccc(Cl)cn2)cc1 | -8 | 0.99
COc1cc(/C=C2/SC(=NS(=O)(=O)c3ccccc3)NC2=O)c([N+](=O)[O-])cc1OC | 16 | 0.96
C=C1CSc2nc(=O)c3c4c(sc3n21)CCC4 | 6 | 0.94
COc1ccc2c(Cl)c(C(=O)Nc3ccc(N4CCOCC4)cc3)sc2c1 | 9 | 0.97
Cn1c(/C=C/c2ccco2)nc2ccccc21 | 4 | 0.97
COc1ccc(CC(=O)Nc2sc3c(c2C(=O)Nc2ccccc2OC)CCCCC3)cc1 | 0 | 1.2
CC(=O)CC(=O)Nc1ccc(Cl)cn1 | 5 | 1
O=C(Nc1ccccc1C(=O)Nc1ccccn1)c1ccccc1F | 9 | 0.95
O=C(Nc1ccc(-c2cnc(-c3ccc(NC(=O)c4ccccc4Cl)cc3)nc2)cc1)c1ccccc1Cl | 16 | 0.72*
SMILES | NS3h inh CB | Cy5 interf NS3h
COc1ccc(/C(C)=N\N=C(\C)c2ccc(OC)cc2OC)c(OC)c1 | 16 | 0.67*
CC(C)OC(=O)c1cnn2c(C(F)(F)F)cc(-c3ccc(F)cc3)nc12 | 10 | 0.94
O=C(O)c1cnn2c1NC(c1ccc(F)cc1)CC2C(F)(F)F (stereo unspecified) | -4 | 0.95
COc1ccc(C(=O)/C=C/Nc2cccc(C(F)(F)F)c2)cc1 | 11 | 1.1
CCC(c1ccccc1)c1nnc(NC(=O)Nc2ccccc2)s1 (stereo unspecified) | 13 | 0.97
Cc1ccc(Nc2nc(Nc3cccc([N+](=O)[O-])c3)nc(SC(=S)N3CCOCC3)n2)cc1 | -60 | 0.45*
CCOc1cc(C(=S)N2CCOCC2)ccc1OS(=O)(=O)c1ccc(C)cc1 | 11 | 0.88
O=c1[nH]c2ccccc2nc1C=C(O)c1cccc(Br)c1 | 2 | 0.93
COc1ccc(NC(=O)CSc2nc3ccc(N4C(=O)c5ccccc5C4=O)cc3s2)c([N+](=O)[O-])c1 | 14 | 0.73*
COc1ccc(N(CC(=O)Nc2ccccc2Br)S(C)(=O)=O)cc1 | 18 | 1.3*
CNC(=O)CN(c1cccc(OC)c1)S(=O)(=O)c1ccccc1 | 4 | 1
Cc1ccc(-c2ccccc2)n1-c1ccccc1C(=O)O | 7 | 1.1
COC(=O)C(=O)C=C(O)c1ccc(Br)cc1 | 5 | 1.1
Cc1cccc(N2C(=O)C(=O)C(=C(O)c3ccccc3)C2c2cccc(F)c2)c1 (stereo unspecified) | 4 | 0.98
COc1ccc(CNC(=O)C(=O)Nc2ccccc2C)cc1 | 4 | 1.1
COc1cc(/C=C/c2[nH]c(=O)[nH]c(=O)c2[N+](=O)[O-])cc(Br)c1OCc1ccccc1 | 13 | 1.1
COC(=O)c1ccc(-n2c(C)cc(/C=C3\C(=O)NC(=O)N(c4ccc(OC)cc4)C3=O)c2C)cc1 | 5 | 0.99
COc1ccc(-c2nn(-c3ccccc3)cc2/C=C/C(=O)c2ccccc2)cc1Br | 13 | 0.97
O=C1NC(=S)NC(=O)C1=Cc1ccccc1OCc1ccc([N+](=O)[O-])cc1 | 30 | 0.68*

Bioassay records (PubChem BioAssay)
